High-throughput results as filed in PubChem.
CendR NRP1 mod = modulators of CendR peptide binding to human neuropilin-1. AID 602438. 0.85% of 360,000 active. O14786. inhibition, % at 25 µM. FAM-RPARPAR peptide binding to NRP-1, fluorescence polarization;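 active means inhibition or corrected inhibition above about 18%, plus a signal ratio from 0.5 to 1.5, limit read from the data, passing the limit was not always enough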
iPSC survival up = hiPSC single-cell survival enhancement; ATPlite luminescence; 100% = ROCK inhibitor wells, 0% = DMSO; survival enhancement, % at 20 µM; 0.044% of 360,000 active; AID 602274; in the data active means survival enhancement above about 18%;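 further: cells exposed to compounds for 16 hours before the ATP read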
ABCB6 inh 2 = human ABCB6 transporter inhibition. 0.19% of 360,000 active. K562-ABCB6 porphyrin accumulation, flow cytometry, 1 h; stronger effect = lower value. fluorescence ratio to DMSO, % at 10 µM;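 active means fluorescence ratio to DMSO below 75%, the collection mean minus 3 SD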;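 further: signal is porphyrin accumulated inside mitochondria; 100% equals median channel fluorescence of DMSO control wells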
Target sequence (Q9NP58 whole entry, looked up): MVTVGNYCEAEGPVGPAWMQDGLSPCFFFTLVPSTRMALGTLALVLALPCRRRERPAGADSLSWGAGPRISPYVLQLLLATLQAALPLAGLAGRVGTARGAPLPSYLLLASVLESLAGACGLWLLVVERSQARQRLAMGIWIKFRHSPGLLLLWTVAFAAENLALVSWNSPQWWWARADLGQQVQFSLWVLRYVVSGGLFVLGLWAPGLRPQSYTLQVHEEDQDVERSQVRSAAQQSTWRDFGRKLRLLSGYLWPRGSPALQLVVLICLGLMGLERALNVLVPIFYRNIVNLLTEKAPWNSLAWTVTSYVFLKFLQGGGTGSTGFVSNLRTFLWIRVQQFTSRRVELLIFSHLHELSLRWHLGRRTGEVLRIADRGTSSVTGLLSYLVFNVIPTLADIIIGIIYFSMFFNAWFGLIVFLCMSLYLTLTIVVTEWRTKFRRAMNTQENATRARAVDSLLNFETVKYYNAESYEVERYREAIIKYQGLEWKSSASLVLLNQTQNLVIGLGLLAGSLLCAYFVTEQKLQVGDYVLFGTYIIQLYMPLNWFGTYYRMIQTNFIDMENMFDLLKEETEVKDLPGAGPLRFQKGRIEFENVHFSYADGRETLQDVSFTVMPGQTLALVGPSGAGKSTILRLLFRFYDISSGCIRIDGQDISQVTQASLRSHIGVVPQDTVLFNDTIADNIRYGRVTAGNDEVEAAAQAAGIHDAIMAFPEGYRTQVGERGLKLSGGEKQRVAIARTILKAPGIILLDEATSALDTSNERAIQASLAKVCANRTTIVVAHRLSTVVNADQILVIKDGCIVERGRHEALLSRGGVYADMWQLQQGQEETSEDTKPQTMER
GSIS activator = GLuc luminescence reporter in INS-1E cells, primary screen for activators of glucose-dependent secretion of insulin | activation, % at 16.6 µM | INS-1E GLuc reporter insulin secretion, 2-3 h | AID 743287 | 0.61% of 370,000 active;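 active means lowest replicate activation of at least 40%, so every replicate reaches that level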;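 further: 0% = median of neutral control wells and 100% = median of IBMX positive control wells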
ARNT TACC3 PPI = ARNT/TACC3 interaction disruption | AlphaScreen His-ARNT PAS-B/GST-TACC3 binding, luminescence; TACC3 fragment carries E629A point mutation | inhibition, % at 9.99 µM | 0.66% of 390,000 active;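 active means mean inhibition of replicates at least 50% and at least half of replicates each reaching 50%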;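 further: 0% = complete ARNT plus TACC3 wells and 100% = ARNT alone without TACC3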
* marks the source's active call; other numbers are inactive results; . = no result given; ! = not confirmed by another sample. The list is not random: actives were taken first. Their share in the collection is about 1.8%.

SMILES	CendR NRP1 mod	iPSC survival up	ABCB6 inh 2	GSIS activator	ARNT TACC3 PPI
Nc1c(C(=O)O)ccc2c1C(=O)c1ccccc1C2=O	5	2	127	20	-4
C[C@@H]1CN([C@@H](C)CO)S(=O)(=O)c2ccc(C#C[C@@H](C)O)cc2O[C@@H]1CN(C)C(=O)C1CCC1	.	.	.	0	2
Cc1cccc(S(=O)(=O)N2C[C@@H]3N[C@H](C2)C3c2ccc(-c3ccccc3F)cc2)c1 (some centres undefined)	.	.	.	81*!	.
O=C(Nc1ccc(F)cc1)N[C@H]1CC[C@@H](CCn2cc(-c3ccccc3F)nn2)O[C@H]1CO	.	.	.	-12	5
C[C@@H]1CN([C@H](C)CO)C(=O)c2cc(NC(=O)Cc3ccccc3)ccc2O[C@@H](C)CCCCO[C@@H]1CN(C)C(=O)Nc1cccc2ccccc12	.	.	.	0	2
CCCC(=O)Nc1ccc2c(c1)C(=O)N(C)[C@H]1CC[C@@H](CC(=O)N3CCc4ccccc4C3)O[C@H]1CO2	.	.	.	-11	8
CN(Cc1ccc(Cl)cc1)C(CCc1ccccc1)C(=O)NC1CCCCC1 (centres undefined)	20*	2	79	-30	.
Cc1cnc(C(=O)OCC(=O)Nc2sc3c(c2C#N)CCC3)cn1	38*	-1	93	-14	3
C[C@H](CO)N1C[C@H](C)[C@@H](CN(C)Cc2ccncc2)Oc2ccc(NC(=O)CCC(F)(F)F)cc2C1=O	.	.	.	-8	-8
COc1cc(C(=O)C(=O)c2ccc(OC)c(OC)c2)ccc1O	4	4	96	45*	-10
Cc1c(C)n2c(SCC(=O)N3CCC(C)CC3)nnc2[nH]c1=O	24*	0	95	20	-3
O=C(C[C@@H]1C[C@H]2c3cc(NS(=O)(=O)c4ccc(F)cc4)ccc3O[C@H]2[C@@H](CO)O1)NCc1cccc(F)c1	.	.	.	-6	6
C[C@@H]1CN([C@@H](C)CO)C(=O)c2cc(NC(=O)Nc3ccc(F)cc3)ccc2O[C@@H](C)CCCCO[C@H]1CN(C)Cc1ccc(Cl)c(Cl)c1	.	.	.	23	48*
O=C(Nc1ccccc1C(=O)N1CCOCC1)c1cc2ccccc2o1	22*	0	102	-2	0
O=C(NCc1cccs1)c1cc(-c2ccccc2)nn1CC1CC(c2cccc([N+](=O)[O-])c2)=NO1 (centres undefined)	30*	1	90	.	8
C[C@@H]1CN([C@H](C)CO)C(=O)c2cc(N(C)C)ccc2O[C@H]1CN(C)CC1CCCCC1	.	.	.	-4	.
CCN(C(=O)CSc1nnc(-c2c[nH]c3ccccc23)n1C1CC1)C1CCS(=O)(=O)C1 (centres undefined)	5	0	103	-5	0
CCOC(=O)c1cc2nc(-c3ccccc3)cc(C)n2n1	6	0	101	13	-6
CC(C)C#Cc1cnc2c(c1)C(=O)N([C@@H](C)CO)C[C@H](C)[C@@H](CN(C)C(=O)Nc1cccc(F)c1)O2	.	.	.	-36	.
O=C(COc1ccccc1)Nc1nnc(-c2ccccc2)o1	-8	-2	104	2	93*
Cc1noc(C)c1C(=O)N1CCC1(C)C(=O)NS(=O)(=O)c1cccc(Cl)c1 (centres undefined)	41*	1	101	.	.
Oc1cccnc1CCc1ccccc1	-3	-3	102	11	-7
Cc1cc(=O)oc2c(CN3CCCCC3)c(O)ccc12	3	-4	97	.	-3
CCN(CC(=O)NCc1cccs1)S(=O)(=O)c1ccc(C(C)C)cc1	32*	-3	105	.	-4
COc1ccc(-c2nnc(-c3cccs3)o2)cc1OC	-12	-1	97	73*	0
SMILES	CendR NRP1 mod	iPSC survival up	ABCB6 inh 2	GSIS activator	ARNT TACC3 PPI
O=C(CSc1nnc(-c2cccnc2)o1)Nc1nccs1	1	0	99	9	50*
CC(=O)N1CCC(O)(c2ccc3c(c2)OCO3)CC1	22*	1	107	24	-1
CCCCN1CC[C@H]2C=CC[C@@H](C(=O)Nc3ccc(Cl)cc3Cl)[C@H]2C1=O	34*	4	93	-16	-7
O=c1[nH]c(=O)n(Cc2ccccc2)c2nc(-c3ccc(Oc4ccc(F)cc4)c([N+](=O)[O-])c3)n(CCO)c12	26*	-2	98	0	3
COC(=O)c1sc(NC(=O)COc2cccnc2[N+](=O)[O-])c(C(=O)OC)c1C	-19	2	96	40*	-9
COc1ccc(S(=O)(=O)N(C)C[C@@H]2Oc3ccc(NS(=O)(=O)c4ccccc4)cc3CC(=O)N([C@H](C)CO)C[C@@H]2C)cc1	.	.	.	0	7
CCCCC1=CC2=C(c3ccco3)C(=O)C(C)(OC(=O)c3ccc(OC)cc3)C(=O)C2=CN1Cc1ccccc1 (centres undefined)	-39	2	107	-6	-6
CCC(=O)N1CCC2(CC1)CN(C(=O)Nc1ccc(F)cc1)[C@@H](CO)c1c2c2ccc(OC)cc2n1C	.	.	.	-9	.
O=C(O)CN(CC(=O)O)CC(=O)O	-14	-1	105	17	65*
Cc1c(C(=O)NCc2ccc(F)cc2)c(-c2ccccc2)nn1-c1ccccc1	12	-3	101	.	13
CC(C)c1ccc(O)c(NC(=O)c2cncc(Br)c2)c1	-13	0	95	.	-2
C[C@H](CO)N1C[C@H](C)[C@@H](CN(C)Cc2ccc(C(=O)O)cc2)Oc2c(NC(=O)CCC(F)(F)F)cccc2C1=O	.	.	.	12	.
O=C1/C(=N\S(=O)(=O)c2cccs2)C([n+]2ccccc2)=C([O-])c2ccccc21	124	-1	100	-6	-2
Cc1ccc(S(=O)(=O)NCC(=O)N(c2ccccc2)C(C(=O)NCc2ccccc2)c2ccco2)cc1 (centres undefined)	29*	-2	99	-9	-3
COc1ccc(C(=O)c2sc3nc(-c4ccccc4)ccc3c2N)cc1OC	-68	-1	92	.	3
CCCNC(=O)N(C)C[C@H]1Oc2cc(-c3ccccc3F)ccc2S(=O)(=O)N([C@@H](C)CO)C[C@@H]1C	.	.	.	-1	-2
O=S(=O)(c1ccc(Br)cc1)c1nc(-c2ccco2)oc1NCCCn1ccnc1	1	0	99	16	64*
COCCNc1nc(NC(C)C)nc2ccsc12	12	3	96	82*	.
CCOC(=O)C1=C(COC(=O)/C=C/c2cccc(OC)c2OC)NC(=O)NC1C (centres undefined)	-5	0	95	57*	0
COCC(=O)Nc1ccc2nc3n(c(=O)c2c1)CCCCC3	-16	1	95	7	0
COc1cccc(S(=O)(=O)Nc2ccc3c(c2)[C@@H]2C[C@@H](CC(=O)NCc4cccc(F)c4)O[C@H](CO)[C@@H]2O3)c1	.	.	.	-14	17
Cc1ccc(S(=O)(=O)CCC(=O)c2ccc(F)cc2)cc1	16	0	103	31	-3
Cc1cc(C(C)(C)CC(C)(C)C)ccc1OCCOCC[N+](C)(C)Cc1ccccc1	4	-5	101	333*	11
OCC[C@@H]1C[C@@H](O)[C@H](O)[C@@]2(CCCO2)O1	-4	4	106	3	-2
